Experimental data: PubChem BioAssay (NCATS)
Inconclusive results are not listed. The source made the active and inactive calls. Calls come from the whole dose curve; as a rule, active = well fitted inhibition curve with a large enough effect; inconclusive = small, poorly fitted or top-dose-only effect; inactive = flat fitted curve, though single readings scatter.

test system: C2A; assay: qHTS profiling for inhibitors of Plasmodium falciparum proliferation (AID 504749); note: nearly all actives have a fitted effect of over 60% in size;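 for activity, negative = inhibition: 0% = DMSO vehicle and full inhibition = artemisinin control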; conditions: P. falciparum in erythrocytes, SYBR Green DNA, 72 h; series mostly up to 28.7 µM; activity, negative = inhibition: at the top concentration
In short: (§1)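 Each compound contacts P. falciparum-infected red blood cells for 72 h at 37 C; lysis buffer (Tris, EDTA, saponin, Triton X, SYBR Green I) is added and fluorescence measured next morning; values normalized to controls.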
Potency is the fitted concentration of half-maximal effect.

SMILES	activity, negative = inhibition	Potency
Cn1nnc2c(C(N)=O)ncn2c1=O	-10% (inactive)	
CC(C)OC(=O)C(C(=O)OC(C)C)=C1SC=CS1	-0.187% (inactive)	
CC1=NN(c2ccccc2)C(=O)C1	3.92% (inactive)	
COC(=O)Nc1nc2ccc(Sc3ccccc3)cc2[nH]1	-0.944% [at 12.8 µM] (inactive)	
CCc1c2c(nc3ccc(OC(=O)N4CCC(N5CCCCC5)CC4)cc13)-c1cc3c(c(=O)n1C2)COC(=O)[C@]3(O)CC	-8.7% (inactive)	
Cc1noc(NS(=O)(=O)c2ccc(N)cc2)c1C	1.04% (inactive)	
CN1CCN(c2c(F)cc3c(=O)c(C(=O)O)cn4c3c2OCN4C)CC1	2.89% (inactive)	
S=P(N1CC1)(N1CC1)N1CC1	-0.509% (inactive)	
CC[C@H](NC(C)C)[C@H](O)c1ccc(O)c2[nH]c(=O)ccc12	-2.04% (inactive)	
CC[C@H](C)C(=O)O[C@H]1C[C@@H](C)C=C2C=C[C@H](C)[C@H](CC[C@@H]3C[C@@H](O)CC(=O)O3)[C@H]21	-5.7% (inactive)	
CC(C)(Sc1cc(C(C)(C)C)c(O)c(C(C)(C)C)c1)Sc1cc(C(C)(C)C)c(O)c(C(C)(C)C)c1	0.504% [at 12.8 µM] (inactive)	
Cc1ncc([N+](=O)[O-])n1CCO	2.15% (inactive)	
CCCc1cc(C(N)=S)ccn1	5.39% (inactive)	
CCCN[C@H]1CCc2nc(N)sc2C1	0.667% (inactive)	
COC(=O)Nc1nc2ccc(C(=O)c3ccccc3)cc2[nH]1	-13.2% [at 12.8 µM] (inactive)	
CC(C)(C#N)c1cc(Cn2cncn2)cc(C(C)(C)C#N)c1	-5.32% (inactive)	
COc1c(N2CCNC(C)C2)c(F)cc2c(=O)c(C(=O)O)cn(C3CC3)c12 (stereo not drawn)	-25% (inactive)	
O=C(O)c1cc(=O)[nH]c(=O)[nH]1	6.65% (inactive)	
CNS(=O)(=O)Cc1ccc2[nH]cc(CCN(C)C)c2c1	-0.909% (inactive)	
CCOc1cc(N)c(Cl)cc1C(=O)NCC1CN(Cc2ccc(F)cc2)CCO1 (stereo not drawn)		11200 nM (active)
CCC(C)(C)c1ccc(CC(C)CN2C[C@@H](C)O[C@@H](C)C2)cc1 (stereo partly drawn)	-18.3% (inactive)	
CN(C)c1ccc(C(=C2C=CC(=[N+](C)C)C=C2)c2ccc(N(C)C)cc2)cc1		355 nM (active)
COc1ccc(C(=O)CC(=O)c2ccc(C(C)(C)C)cc2)cc1	-3.91% (inactive)	
CCc1cc(C(N)=S)ccn1	3.78% (inactive)	
NC(=O)N1c2ccccc2CC(=O)c2ccccc21	-1.5% (inactive)	
Cc1nnc(NS(=O)(=O)c2ccc(N)cc2)s1	6.16% (inactive)	
CCN(C)C(=O)Oc1cccc([C@H](C)N(C)C)c1	-2.8% (inactive)	
CNC1CCCN(c2c(F)cc3c(=O)c(C(=O)O)cn(C4CC4)c3c2OC)C1 (stereo not drawn)	-1.47% (inactive)	
COc1cc(NCc2ccc3nc(N)nc(N)c3c2C)cc(OC)c1OC		631 nM (active)

test system: CP185; assay: as above; conditions: P. falciparum in erythrocytes, SYBR Green DNA, 72 h; series mostly up to 28.7 µM; activity, negative = inhibition: at the top concentration
In short: as §1

SMILES	activity, negative = inhibition	Potency
Cn1nnc2c(C(N)=O)ncn2c1=O	11.8% (inactive)	
CC(C)OC(=O)C(C(=O)OC(C)C)=C1SC=CS1	10.4% (inactive)	
CC1=NN(c2ccccc2)C(=O)C1	1.98% (inactive)	
COC(=O)Nc1nc2ccc(Sc3ccccc3)cc2[nH]1	3.28% [at 12.8 µM] (inactive)	
CCc1c2c(nc3ccc(OC(=O)N4CCC(N5CCCCC5)CC4)cc13)-c1cc3c(c(=O)n1C2)COC(=O)[C@]3(O)CC	0.109% (inactive)	
Cc1noc(NS(=O)(=O)c2ccc(N)cc2)c1C	10.5% (inactive)	
CN1CCN(c2c(F)cc3c(=O)c(C(=O)O)cn4c3c2OCN4C)CC1	-5.35% (inactive)	
S=P(N1CC1)(N1CC1)N1CC1	0.47% (inactive)	
CC[C@H](NC(C)C)[C@H](O)c1ccc(O)c2[nH]c(=O)ccc12	0.512% (inactive)	
CC[C@H](C)C(=O)O[C@H]1C[C@@H](C)C=C2C=C[C@H](C)[C@H](CC[C@@H]3C[C@@H](O)CC(=O)O3)[C@H]21	1.86% (inactive)	
CC(C)(Sc1cc(C(C)(C)C)c(O)c(C(C)(C)C)c1)Sc1cc(C(C)(C)C)c(O)c(C(C)(C)C)c1	0.699% [at 12.8 µM] (inactive)	
Cc1ncc([N+](=O)[O-])n1CCO	4.07% (inactive)	
CCCc1cc(C(N)=S)ccn1	1.43% (inactive)	
CCCN[C@H]1CCc2nc(N)sc2C1	11.7% (inactive)	
COC(=O)Nc1nc2ccc(C(=O)c3ccccc3)cc2[nH]1	0.653% [at 12.8 µM] (inactive)	
CC(C)(C#N)c1cc(Cn2cncn2)cc(C(C)(C)C#N)c1	2.94% (inactive)	
COc1c(N2CCNC(C)C2)c(F)cc2c(=O)c(C(=O)O)cn(C3CC3)c12 (stereo not drawn)	-19.9% (inactive)	
O=C(O)c1cc(=O)[nH]c(=O)[nH]1	6.49% (inactive)	
CNS(=O)(=O)Cc1ccc2[nH]cc(CCN(C)C)c2c1	-1.54% (inactive)	
CCOc1cc(N)c(Cl)cc1C(=O)NCC1CN(Cc2ccc(F)cc2)CCO1 (stereo not drawn)		10000 nM (active)
CCC(C)(C)c1ccc(CC(C)CN2C[C@@H](C)O[C@@H](C)C2)cc1 (stereo partly drawn)	-6.37% (inactive)	
CN(C)c1ccc(C(=C2C=CC(=[N+](C)C)C=C2)c2ccc(N(C)C)cc2)cc1		398 nM (active)
COc1ccc(C(=O)CC(=O)c2ccc(C(C)(C)C)cc2)cc1	0.521% (inactive)	
CCc1cc(C(N)=S)ccn1	9.07% (inactive)	
NC(=O)N1c2ccccc2CC(=O)c2ccccc21	1.45% (inactive)	
Cc1nnc(NS(=O)(=O)c2ccc(N)cc2)s1	16% (inactive)	
CCN(C)C(=O)Oc1cccc([C@H](C)N(C)C)c1	4.52% (inactive)	
CNC1CCCN(c2c(F)cc3c(=O)c(C(=O)O)cn(C4CC4)c3c2OC)C1 (stereo not drawn)	5.6% (inactive)	
COc1cc(NCc2ccc3nc(N)nc(N)c3c2C)cc(OC)c1OC		562 nM (active)
